Laboratory results taken from PubChem BioAssay (NCI).
Compounds without any hit were thinned out: in the full panel of roughly 83,000, 20% have a hit.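 Step 1: grow cells in 96-well plates. Step 2: add test compound at a single concentration. Step 3: incubate 48 h. Step 4: record percent growth.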 Values without a mark were called inactive. The source made the active and inactive calls. How the source made its calls: active means growth percent below 10; inactive means the rest.

Key:
Assay in all cases: NCI-60 one-dose screen, 48 h (100 = growth as untreated, 0 = no growth, -100 = all killed)
HCT-15 colon = settings: 10 µM unless noted
HT29 colon = settings: 10 µM unless noted
SNB-75 CNS = settings: 10 µM unless noted
SNB-19 CNS = settings: 10 µM unless noted
U251 CNS = settings: 10 µM unless noted
PC-3 prostate = settings: 10 µM unless noted
SK-MEL-5 melanoma = settings: 10 µM unless noted
UACC-62 melanoma = settings: 10 µM unless noted
LOX IMVI melanoma = settings: 10 µM
SK-MEL-28 melanoma = settings: 10 µM unless noted
SK-MEL-2 melanoma = settings: 10 µM unless noted
EKVX NSCLC = settings: 10 µM unless noted
SN12C renal = settings: 10 µM unless noted
UO-31 renal = settings: 10 µM unless noted
TK-10 renal = settings: 10 µM unless noted
ACHN renal = settings: 10 µM unless noted
CAKI-1 renal = settings: 10 µM unless noted
A498 renal = settings: 10 µM unless noted
CCRF-CEM leukemia = settings: 10 µM unless noted
MOLT-4 leukemia = settings: 10 µM unless noted

Row | Structure (SMILES) | growth (HCT-15 colon) | growth (HT29 colon) | growth (SNB-75 CNS) | growth (SNB-19 CNS) | growth (U251 CNS) | growth (PC-3 prostate) | growth (SK-MEL-5 melanoma) | growth (UACC-62 melanoma) | growth (LOX IMVI melanoma) | growth (SK-MEL-28 melanoma) | growth (SK-MEL-2 melanoma) | growth (EKVX NSCLC) | growth (SN12C renal) | growth (UO-31 renal) | growth (TK-10 renal) | growth (ACHN renal) | growth (CAKI-1 renal) | growth (A498 renal) | growth (CCRF-CEM leukemia) | growth (MOLT-4 leukemia)
1 | OCC1(CCCc2ccccc2)CCCN(c2nccc3ccccc23)C1 (stereo not given) | 27.7% | 21.3% | 40.5% | 44.2% | 40.1% | 52.2% | -60% (active) | 38.7% | 35.8% | 32.4% | 30.7% | 23.4% | 44.4% | 26.9% | 50.1% | 51.8% | 38.6% | 63.3% | 49.2% | 32.3%
2 | Cc1ccc(-c2nc(C#N)c(S(=O)(=O)N3CCN(S(=O)(=O)c4ccccc4)CC3)o2)cc1 | -85.8% (active) | -56% (active) | 103% | 74.9% | 24.3% | 52.3% | 0.485% (active) | 18.5% | -92.2% (active) | 18.9% | 48% | 63.1% | 3.58% (active) | -67.7% (active) | 81.2% | -36.9% (active) | 47% | 123% | -33.6% (active) | -20.5% (active)
3 | C#CCOc1cc(N(CC)CC)ccc1C(C(=O)NC(C)(C)C)N(C(=O)C1CCc2cc(F)ccc2O1)c1ccccc1F (stereo not given) | 29.8% | 45.3% | 39.7% | 35.1% | 17.5% | 13.5% | 17.3% | 30.9% | -61.6% (active) | 63.9% | -39.4% (active) | 44.5% | 43.7% | 23.3% | 45% | 18.7% | 22.4% | 33.3% | 31.8% | 5.25% (active)
4 | O=c1oc2ccccc2cc1-c1csc(N2N=C(c3ccccc3)CC2c2ccc(N3CCOCC3)cc2)n1 (stereo not given) | 96.6% | 117% | 101% | 116% | 109% | 102% | 105% | 92.2% | 86.7% | 109% | 101% | 96.1% | 107% | 73.8% | 159% | 99.2% | 90.6% | 153% | 96.6% | 95.9%
5 | O=C1CCCc2cc(OCC(=O)N3CCCCC3)ccc2N1 | 105% | 127% | 101% | 99.7% | 107% | 109% | 104% | 105% | 97.1% | 119% | 111% | 104% | 114% | 92.9% | 104% | 107% | 96.7% | 114% | 98.4% | 102%
6 | N/C(=N\c1nc2ccccc2s1)NC(=O)Nc1ccc(Cl)cc1Cl | -25.7% (active) | -90.1% (active) | -68.8% (active) | -23.5% (active) | -97.9% (active) | -2.3% (active) | -56.5% (active) | -49.8% (active) | -96.8% (active) | -33.2% (active) | -49.9% (active) | -42.5% (active) | -88.7% (active) | -93% (active) | -84.9% (active) | -87.4% (active) | -87.7% (active) | -84.6% (active) | 5.6% (active) | 6.86% (active)
7 | O=C(NN1C(=O)/C(=C/C=C/c2ccc([N+](=O)[O-])o2)SC1=S)c1ccccc1O | -80.3% (active) | -72.2% (active) | -61.8% (active) | -96.1% (active) | -99.5% (active) | -6.66% (active) | -100% (active) | -93.7% (active) | -91.6% (active) | -94.6% (active) | -86.9% (active) | -94.1% (active) | -98.2% (active) | -99.5% (active) | -87.6% (active) | -100% (active) | -100% (active) | -61.2% (active) | 5.02% (active) | 6.95% (active)
8 | COc1ccc(/C=C/c2n(Cc3ccc4ccccc4c3)c3ccccc3[n+]2Cc2ccc3ccccc3c2)cc1 | -76.9% (active) | -97.1% (active) | -95.7% (active) | -94.6% (active) | -94.3% (active) | -25.1% (active) | -97.6% (active) | -90.5% (active) | -80.4% (active) | -89% (active) | -93.7% (active) | -82.7% (active) | -88.8% (active) | -93% (active) | -93.7% (active) | -100% (active) | -100% (active) | -79.8% (active) | -24.2% (active) | -2.71% (active)
